# Screening data from PubChem BioAssay.
# TDP1 cell CPT: DT40-hTDP1 cell growth loss with CPT. chicken DT40 Tdp1-/-;hTDP1 cells + 20 nM CPT, ATP luminescence, 48 h. Potency, µM (top dose mostly 46.2 µM), for inactives: at the highest dose activity change, negative = growth inhibition, most hits filed as inhibitors. 12% of 420,000 active; note: potency is the fitted concentration of half-maximal effect; nearly all actives have a fitted effect of over 55% in size
#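 Cell growth measured by CellTiter-Glo luminescence after a minimum 48 h, 37 C compound exposure with 20 nM CPT in Tdp1-knockout DT40 cells stably expressing hTDP1, seeded 400/well; qHTS titration format.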
# IL-1B inflam inh: blocks inflammasome-driven IL-1 beta release; activity change, % at 57.5 µM; 4.7% of 360,000 active; THP-1 LPS/ATP IL-1B secretion, AlphaLISA, 16 h; active compounds read low; AID 743279; in the data active = activity change below about -50%; inconclusive = mostly about -30% to -49%
#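 Secreted IL-1B measured by AlphaLISA bead assay after 16 h compound exposure of THP-1 cells; compounds (final up to 57.5 uM) added 1 h before LPS (250 ng/mL) and ATP (1.25 mM) stimulation; lower signal means less secretion.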
# HT1080-NT tox: kills 2HG-producing HT-1080-NT fibrosarcoma cells. AID 686970. HT-1080-NT fibrosarcoma viability, CellTiter-Glo ATP luminescence, 48 h. 1.6% of 360,000 active. Potency, µM (highest dose often 46.1 µM), without a hit: at the top dose activity, negative = less viability, actives largely listed as cytotoxic;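 note: NT is the 2HG producing partner of a matched IDH1 knockdown line; potency is the fitted concentration of half-maximal effect; 0% = DMSO-treated cells and -100% = media-only wells without cells; nearly all actives have a fitted effect of over 55% in size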
#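 Viability by CellTiter-Glo luminescence after 48 h compound exposure at 37C of HT-1080-NT cells (750/well, RPMI, 5% FBS). % activity scaled between DMSO wells and medium-only wells, then curve-fitted and categorized by curve class.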
# TDP1 cell noCPT: qHTS for Inhibitors of human tyrosyl-DNA phosphodiesterase 1 (TDP1): qHTS in cells in absence of CPT; DT40 Tdp1-/- hTDP1 cells, no CPT, ATP luminescence, 48 h; Potency, µM (titrated, usually from 46.2 µM), for the others: top-dose activity change, negative = growth inhibition, hits mostly inhibitors; 15% of 420,000 active; AID 686978, 2013; note: potency is the fitted concentration of half-maximal effect; nearly all actives have a fitted effect of over 55% in size
#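 Camptothecin absent (DMSO only). Human TDP1-complemented DT40 knockout cells, 400 cells/well, 37 °C for minimum 48 hr; ATP measured via CellTiter-Glo, 30 min dark incubation, luminescence.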
# HT1080 IDH1KD tx: kills HT-1080 cells with IDH1 knockdown; AID 686971; HT-1080 IDH1 knockdown viability, ATP luminescence, 48 h; 2% of 360,000 active; Potency, µM (series often up to 46.1 µM), for inactives: top-dose activity, negative = toxicity, hits mostly cytotoxic;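 note: potency is the fitted concentration of half-maximal effect; 0% = DMSO wells and -100% = cell-free medium wells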
#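 IDH1KD HT-1080 cells, 750/well, RPMI + 5% FBS; compound pinned after 2 h settling; 48 h, 37 °C; CellTiter-Glo luminescence; % activity normalised to DMSO and no-cell wells; curves fitted, classed by r2 and efficacy.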
# Numbers without * were called inactive; i = inactive; u = inconclusive; x = no result shown; [ ] = another dose, or the depositor's remark. Hits are enriched below; roughly 19% of the tested compounds scored in any of these assays. Unless noted, calls come from the whole dose curve; as a rule, active = well fitted curve in the direction sought with a large enough effect; inconclusive = small, poorly fitted or top-dose-only effect, or another doubt; inactive = no such curve, though single readings can be large; an effect the other way counts as inactive or inconclusive. Unless noted, % is set by controls: 0 for no effect and ±100 for the full control effect.
SMILES,TDP1 cell CPT,IL-1B inflam inh,HT1080-NT tox,TDP1 cell noCPT,HT1080 IDH1KD tx
C(=C\c1nc(-c2ccncc2)no1)/c1ccccc1,-7%,-22,0%,16µM*,-6%
CCOc1cccc(C2C=C(c3ccc4c(c3)OCO4)NC(c3ccc(F)cc3)N2)c1O (configuration not stated),14µM*,x,x,13µM*,x
C[C@H]1CN(C2CCCCC2)C(=O)[C@@H]1CC(=O)Nc1ccc(Br)cc1,-2%,-5,28%,-26%,12%
COC(=O)c1cc(OC)c(OC)cc1NC(=O)c1cccc(OC)c1OC,u,55,2%,5.8µM*,-1%
O=C(c1ccc2c(c1)N(Cc1ccc(F)cc1)C(=O)c1ccccc1S2(=O)=O)N1CCC(Cc2ccccc2)CC1,5.8µM*,x,x,5.2µM*,x
Nc1c(C(=O)NCc2ccccc2)c2nc3ccccc3nc2n1CCCN1CCOCC1,u,-29,u,-80%,u
COc1cccc(-c2nc(N(C)C)c3ccccc3n2)c1,3%,x,x,u,x
CCn1cc(C(=O)N2CCN(c3ccc(OC)cc3)CC2)c2cc(OC)c(OC)cc2c1=O,10%,2,0%,-12%,5%
COc1ccc(NC(=O)c2nn(C)cc2[N+](=O)[O-])cc1,1%,7,-23%,-2%,-19%
COc1cc(-c2nc(C(=O)NC3CCN(Cc4ccccc4)CC3)cc3c2[nH]c2ccccc23)cc(OC)c1OC,12µM*,-12,u,13µM*,u
CC(O)(c1cccc(F)c1)c1nc(-c2cccc(C(=O)O)c2)cs1 (configuration not stated),-1%,19,9%,-1%,0%
CCCCOC(=O)NC1CCc2cc(OC)c(OC)c(OC)c2-c2ccc(SC)c(=O)cc21 (configuration not stated),0.016µM*,31,0.0082µM*,0.015µM*,0.0092µM*
COc1ccc(C(C)n2c(C)c3c(C)nnc(C)c3c2C)cc1 (configuration not stated),15µM*,-5,1%,23µM*,-11%
c1ccc(-c2oc3ncnc(NCCCN4CCOCC4)c3c2-c2ccccc2)cc1,u,-22,-13%,23µM*,-11%
CCN(CCNCC(O)COc1ccccc1C(C)C)c1cccc(C)c1 (configuration not stated),u,-104*,21µM*,18µM*,18µM*
CC(=O)c1c(C)oc2ccc(N(C(C)=O)S(=O)(=O)c3ccc(Br)cc3)cc12,u,-1,-19%,u,-18%
COc1ccc(/C=C/C(=O)N/C(=C\c2ccco2)C(=O)NCCc2nc3ccccc3[nH]2)cc1,21µM*,0,-15%,18µM*,-13%
Cc1csc(NC(=O)c2cc[n+]([O-])cc2)n1,-4%,-4,0%,3%,-15%
CNC(=S)N1N=C(c2ccc(OC)cc2)CC1c1ccc(Cl)cc1Cl (configuration not stated),-27%,-24,3%,-26%,8%
COCc1c(C(=O)N2CCN(c3ccccc3)CC2)cnn1-c1nccc(-c2ccco2)n1,29%[9.04 µM],x,x,-29%,x
CCOc1ccc(/C=C/C2=CC(C)(C)NC(=S)N2)cc1,15µM*,0,-8%,u,u
O=C(CCc1ccccc1)NC(NC(=S)Nc1ccc(Cl)cc1)C(Cl)(Cl)Cl (configuration not stated),8.2µM*,-4,u,4.6µM*,u
Cc1cc(NCC(=O)Nc2ccc(C)c(S(=O)(=O)N3CCOCC3)c2)ccc1Br,u,-4,-24%,18µM*,-4%
CS(=O)(=O)NNC(=O)c1cc2cc3ccccc3nc2s1,-5%,32,5%,-19%,10%
CCOC(=O)c1sc(=S)n(-c2ccccc2)c1SC,-18%,-11,2%,-23%,1%
SMILES,TDP1 cell CPT,IL-1B inflam inh,HT1080-NT tox,TDP1 cell noCPT,HT1080 IDH1KD tx
CC(C)C1Cc2[nH]c(=S)[nH]c(=O)c2C(c2ccc(Cl)cc2)O1 (configuration not stated),10%,1,16%,-3%,10%
Cc1cc(C)cc(N2C(=O)CCSC23C(=O)N(Cc2ccccc2)c2ccccc23)c1 (configuration not stated),5.8µM*,x,x,5.8µM*,x
COCC(=O)Nc1nc(-c2ccc([N+](=O)[O-])cc2)cs1,-23%,2,11%,u,1%
CC(C)Cn1c([N+](=O)[O-])nc2c1c(=O)[nH]c(=O)n2C,3.3µM*,-98*,13µM*,4.6µM*,16µM*
COC(=O)c1cc(O)cc(OC)c1Oc1cc(C)cc(O)c1C(=O)O,1.2µM*,u,23µM*,1µM*,u
Cc1ccc(Oc2ccc(OCC(=O)NC3CCS(=O)(=O)C3)cc2)cc1 (configuration not stated),23µM*,-19,u,16µM*,u
COc1cc(NCCCn2ccc(NC(=O)OCc3ccccc3)nc2=O)cc(OC)c1OC,-26%,-30,8%,-14%,2%
COc1cccc(C=Cc2nccc3ccccc23)c1OC,u,-58*,-28%,16µM*,-26%
CCOc1ccc(-c2cc3c(=O)n(Cc4nc(-c5ccc(OC(C)C)cc5)oc4C)ccn3n2)cc1Cl,-8%,x,x,1%,x
COc1ccc(C(C[N+](=O)[O-])c2c(C)cc3ccccn23)cc1 (configuration not stated),10µM*,-7,u,18µM*,u
O=[N+]([O-])c1ccccc1S(=O)(=O)NC1CCCCCCC1,-22%,4,-5%,16µM*,-3%
O=C(Nc1ccc(C(=O)N2CCN(c3ccncc3)CC2)cc1)c1ccc(Br)o1,-18%,-24,17%,u,11%
Cc1ccc(OCCCNCCO)c(Br)c1,4.6µM*,-60*,u,4.6µM*,21µM*
CC(C)CSc1ncnc2c1oc1nc3c(cc12)COC(C)(C)C3,1%,-6,-6%,-3%,8%
O=C(CSc1nnc(-c2ccncc2)o1)Oc1ccccc1,-1%,5,17%,-9%,21%
CC(=O)NC(Cc1ccc(Cl)cc1)C(=O)NCC(N)C(=O)c1ccccc1 (configuration not stated),16µM*,x,9%,u,10%
CCCn1c(SCC(=O)N2c3ccccc3CCc3ccccc32)nc2c1c(=O)n(C)c(=O)n2C,-26%,14,8%,u,1%
CCOC(=O)c1c(NC(=O)COC(=O)c2nc(Cl)ccc2Cl)sc2c1CCC2,-19%,0,19%,-5%,19%
CC1CCN(C(=O)C2CCC(C)(C(=O)O)C2(C)C)CC1 (configuration not stated),2%,-16,5%,0%,17%
